Experimental data taken from the supplement of paper PMC11732987, “Enantioselective OTUD7B fragment discovery through chemoproteomics screening and high-throughput optimisation” (Communications Chemistry, 2025).

Tests used:
Test in all cases: log2 ratio of Biotin-Ahx-Ub-VS probe labelling (fragment/DMSO); higher = less target engagement (more negative = stronger competition), active = hit call of the paper (q ≤ 0.05, log2 ratio ≤ -1)
Conditions in all cases: compound concentration: 200 uM; treatment time: 3 h
USP34 = USP34 (UniProt Q70CQ2)
How it was run: (§1)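 Fragment (200 µM) or vehicle was incubated for 3 h with triplicate HEK293T lysate samples of 495 µg, which were then treated with Biotin-Ahx-Ub-VS at 0.5 µM final for 1 h. Labelled DUBs were enriched on NeutrAvidin, digested with LysC and trypsin, and analysed by diaPASEF LC-MS/MS. Values are average log2 fragment/vehicle ratios from an unpaired t-test on global-median-normalised Spectronaut label-free quantities, using proteins with ≥2 unique peptides.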

USP36 = biological target: T1, USP36 (UniProt Q9P275)
T1 sequence (whole entry): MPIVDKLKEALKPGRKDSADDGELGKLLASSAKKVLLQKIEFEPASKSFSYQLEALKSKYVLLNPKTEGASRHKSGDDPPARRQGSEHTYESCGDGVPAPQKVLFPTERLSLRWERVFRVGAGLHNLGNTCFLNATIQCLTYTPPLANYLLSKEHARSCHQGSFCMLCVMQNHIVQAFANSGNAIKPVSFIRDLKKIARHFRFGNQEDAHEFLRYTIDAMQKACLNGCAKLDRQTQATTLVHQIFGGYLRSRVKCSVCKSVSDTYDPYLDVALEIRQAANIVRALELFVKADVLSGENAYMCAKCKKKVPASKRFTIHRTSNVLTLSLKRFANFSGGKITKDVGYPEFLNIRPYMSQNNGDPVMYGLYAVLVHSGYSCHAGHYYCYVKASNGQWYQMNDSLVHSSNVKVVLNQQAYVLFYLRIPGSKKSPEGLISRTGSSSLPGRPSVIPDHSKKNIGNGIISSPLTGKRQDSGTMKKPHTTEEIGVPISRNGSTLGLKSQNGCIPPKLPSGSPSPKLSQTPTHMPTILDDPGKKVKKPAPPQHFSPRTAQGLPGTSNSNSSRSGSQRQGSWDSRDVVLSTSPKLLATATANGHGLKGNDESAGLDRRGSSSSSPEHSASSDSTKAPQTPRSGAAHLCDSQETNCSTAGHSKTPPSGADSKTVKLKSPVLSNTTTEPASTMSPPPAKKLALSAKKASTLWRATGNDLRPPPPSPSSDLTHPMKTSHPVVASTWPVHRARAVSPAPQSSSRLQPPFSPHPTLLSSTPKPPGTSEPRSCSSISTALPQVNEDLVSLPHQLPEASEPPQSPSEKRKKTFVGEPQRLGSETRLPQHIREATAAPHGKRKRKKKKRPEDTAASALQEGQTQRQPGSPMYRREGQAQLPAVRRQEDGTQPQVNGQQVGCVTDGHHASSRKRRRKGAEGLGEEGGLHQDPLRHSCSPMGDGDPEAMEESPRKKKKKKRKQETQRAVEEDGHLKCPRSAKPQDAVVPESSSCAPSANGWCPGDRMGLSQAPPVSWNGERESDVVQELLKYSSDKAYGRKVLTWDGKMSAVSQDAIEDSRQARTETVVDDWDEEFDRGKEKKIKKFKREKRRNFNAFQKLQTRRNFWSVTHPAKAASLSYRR
How it was run: as §1

USP38 = biological target: T2, USP38 (UniProt Q8NB14)
T2 sequence (whole entry): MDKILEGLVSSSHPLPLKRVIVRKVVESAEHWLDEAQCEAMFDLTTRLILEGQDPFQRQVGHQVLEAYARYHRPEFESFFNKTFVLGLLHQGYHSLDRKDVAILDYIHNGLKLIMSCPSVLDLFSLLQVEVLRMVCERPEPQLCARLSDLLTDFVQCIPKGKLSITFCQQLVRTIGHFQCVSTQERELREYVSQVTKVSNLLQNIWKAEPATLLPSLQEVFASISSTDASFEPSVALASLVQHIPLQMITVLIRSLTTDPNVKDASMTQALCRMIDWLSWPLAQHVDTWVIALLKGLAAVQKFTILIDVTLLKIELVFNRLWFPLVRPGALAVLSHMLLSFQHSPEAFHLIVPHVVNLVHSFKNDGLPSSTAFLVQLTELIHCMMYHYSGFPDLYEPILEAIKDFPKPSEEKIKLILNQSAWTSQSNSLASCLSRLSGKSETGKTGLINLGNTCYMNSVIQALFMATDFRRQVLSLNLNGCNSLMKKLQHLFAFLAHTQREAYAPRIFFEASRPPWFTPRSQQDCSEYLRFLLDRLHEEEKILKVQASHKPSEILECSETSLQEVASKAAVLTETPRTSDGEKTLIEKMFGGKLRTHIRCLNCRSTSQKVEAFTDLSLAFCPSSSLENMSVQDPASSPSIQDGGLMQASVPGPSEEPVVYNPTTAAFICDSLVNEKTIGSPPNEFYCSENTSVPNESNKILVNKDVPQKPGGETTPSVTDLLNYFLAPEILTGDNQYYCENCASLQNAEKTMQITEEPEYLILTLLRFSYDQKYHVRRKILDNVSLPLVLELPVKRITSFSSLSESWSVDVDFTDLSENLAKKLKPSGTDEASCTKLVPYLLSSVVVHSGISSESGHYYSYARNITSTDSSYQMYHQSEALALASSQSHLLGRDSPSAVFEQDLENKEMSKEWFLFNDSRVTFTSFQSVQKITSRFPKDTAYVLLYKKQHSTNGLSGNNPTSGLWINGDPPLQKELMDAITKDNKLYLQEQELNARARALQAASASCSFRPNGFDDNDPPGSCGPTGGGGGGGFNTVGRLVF
How it was run: as §1

USP39 = biological target: T3, USP39 (UniProt Q53GS9)
T3 sequence (whole entry): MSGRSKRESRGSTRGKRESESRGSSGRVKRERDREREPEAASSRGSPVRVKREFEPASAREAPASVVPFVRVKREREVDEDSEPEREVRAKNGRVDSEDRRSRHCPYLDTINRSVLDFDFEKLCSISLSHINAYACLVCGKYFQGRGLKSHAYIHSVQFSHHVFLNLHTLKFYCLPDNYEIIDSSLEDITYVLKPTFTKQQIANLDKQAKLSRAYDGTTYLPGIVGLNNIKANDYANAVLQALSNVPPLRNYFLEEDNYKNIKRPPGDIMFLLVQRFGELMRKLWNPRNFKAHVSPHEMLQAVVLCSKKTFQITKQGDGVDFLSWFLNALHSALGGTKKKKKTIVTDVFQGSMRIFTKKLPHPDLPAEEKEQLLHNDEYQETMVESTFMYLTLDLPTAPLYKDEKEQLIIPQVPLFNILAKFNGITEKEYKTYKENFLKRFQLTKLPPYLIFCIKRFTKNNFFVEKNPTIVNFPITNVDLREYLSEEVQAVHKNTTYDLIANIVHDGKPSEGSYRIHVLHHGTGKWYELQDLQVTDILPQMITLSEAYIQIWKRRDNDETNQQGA
How it was run: as §1

USP4 = biological target: T4, USP4 (UniProt Q13107)
T4 sequence (whole entry): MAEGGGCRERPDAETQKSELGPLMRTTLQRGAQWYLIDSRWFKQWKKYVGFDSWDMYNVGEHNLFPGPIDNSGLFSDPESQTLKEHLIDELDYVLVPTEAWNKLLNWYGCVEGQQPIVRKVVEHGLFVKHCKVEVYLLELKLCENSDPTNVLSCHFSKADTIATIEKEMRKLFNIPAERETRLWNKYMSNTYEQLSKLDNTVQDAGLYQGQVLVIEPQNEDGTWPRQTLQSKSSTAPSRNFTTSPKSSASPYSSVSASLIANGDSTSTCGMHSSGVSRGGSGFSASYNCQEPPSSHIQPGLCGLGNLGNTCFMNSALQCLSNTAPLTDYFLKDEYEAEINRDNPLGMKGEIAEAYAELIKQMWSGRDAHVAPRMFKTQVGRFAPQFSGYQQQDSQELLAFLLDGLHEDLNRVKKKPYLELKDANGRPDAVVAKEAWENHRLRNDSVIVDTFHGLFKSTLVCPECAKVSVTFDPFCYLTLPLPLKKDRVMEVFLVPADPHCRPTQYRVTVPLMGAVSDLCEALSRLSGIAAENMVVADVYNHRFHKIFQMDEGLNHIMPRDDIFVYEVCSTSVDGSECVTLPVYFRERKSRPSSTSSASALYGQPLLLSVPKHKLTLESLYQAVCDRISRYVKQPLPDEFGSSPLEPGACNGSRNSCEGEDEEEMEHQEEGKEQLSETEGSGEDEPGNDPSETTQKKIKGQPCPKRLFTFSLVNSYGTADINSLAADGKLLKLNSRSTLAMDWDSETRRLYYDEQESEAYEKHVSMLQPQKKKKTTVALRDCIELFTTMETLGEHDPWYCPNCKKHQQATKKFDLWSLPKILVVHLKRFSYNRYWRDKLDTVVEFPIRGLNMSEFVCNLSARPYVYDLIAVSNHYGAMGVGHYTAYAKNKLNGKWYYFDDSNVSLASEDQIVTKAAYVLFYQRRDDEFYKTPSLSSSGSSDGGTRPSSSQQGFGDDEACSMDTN
How it was run: as §1

Measured: log2 ratio of Biotin-Ahx-Ub-VS probe labelling

USP34, sequence (Q70CQ2 whole entry, the tested form may be a part): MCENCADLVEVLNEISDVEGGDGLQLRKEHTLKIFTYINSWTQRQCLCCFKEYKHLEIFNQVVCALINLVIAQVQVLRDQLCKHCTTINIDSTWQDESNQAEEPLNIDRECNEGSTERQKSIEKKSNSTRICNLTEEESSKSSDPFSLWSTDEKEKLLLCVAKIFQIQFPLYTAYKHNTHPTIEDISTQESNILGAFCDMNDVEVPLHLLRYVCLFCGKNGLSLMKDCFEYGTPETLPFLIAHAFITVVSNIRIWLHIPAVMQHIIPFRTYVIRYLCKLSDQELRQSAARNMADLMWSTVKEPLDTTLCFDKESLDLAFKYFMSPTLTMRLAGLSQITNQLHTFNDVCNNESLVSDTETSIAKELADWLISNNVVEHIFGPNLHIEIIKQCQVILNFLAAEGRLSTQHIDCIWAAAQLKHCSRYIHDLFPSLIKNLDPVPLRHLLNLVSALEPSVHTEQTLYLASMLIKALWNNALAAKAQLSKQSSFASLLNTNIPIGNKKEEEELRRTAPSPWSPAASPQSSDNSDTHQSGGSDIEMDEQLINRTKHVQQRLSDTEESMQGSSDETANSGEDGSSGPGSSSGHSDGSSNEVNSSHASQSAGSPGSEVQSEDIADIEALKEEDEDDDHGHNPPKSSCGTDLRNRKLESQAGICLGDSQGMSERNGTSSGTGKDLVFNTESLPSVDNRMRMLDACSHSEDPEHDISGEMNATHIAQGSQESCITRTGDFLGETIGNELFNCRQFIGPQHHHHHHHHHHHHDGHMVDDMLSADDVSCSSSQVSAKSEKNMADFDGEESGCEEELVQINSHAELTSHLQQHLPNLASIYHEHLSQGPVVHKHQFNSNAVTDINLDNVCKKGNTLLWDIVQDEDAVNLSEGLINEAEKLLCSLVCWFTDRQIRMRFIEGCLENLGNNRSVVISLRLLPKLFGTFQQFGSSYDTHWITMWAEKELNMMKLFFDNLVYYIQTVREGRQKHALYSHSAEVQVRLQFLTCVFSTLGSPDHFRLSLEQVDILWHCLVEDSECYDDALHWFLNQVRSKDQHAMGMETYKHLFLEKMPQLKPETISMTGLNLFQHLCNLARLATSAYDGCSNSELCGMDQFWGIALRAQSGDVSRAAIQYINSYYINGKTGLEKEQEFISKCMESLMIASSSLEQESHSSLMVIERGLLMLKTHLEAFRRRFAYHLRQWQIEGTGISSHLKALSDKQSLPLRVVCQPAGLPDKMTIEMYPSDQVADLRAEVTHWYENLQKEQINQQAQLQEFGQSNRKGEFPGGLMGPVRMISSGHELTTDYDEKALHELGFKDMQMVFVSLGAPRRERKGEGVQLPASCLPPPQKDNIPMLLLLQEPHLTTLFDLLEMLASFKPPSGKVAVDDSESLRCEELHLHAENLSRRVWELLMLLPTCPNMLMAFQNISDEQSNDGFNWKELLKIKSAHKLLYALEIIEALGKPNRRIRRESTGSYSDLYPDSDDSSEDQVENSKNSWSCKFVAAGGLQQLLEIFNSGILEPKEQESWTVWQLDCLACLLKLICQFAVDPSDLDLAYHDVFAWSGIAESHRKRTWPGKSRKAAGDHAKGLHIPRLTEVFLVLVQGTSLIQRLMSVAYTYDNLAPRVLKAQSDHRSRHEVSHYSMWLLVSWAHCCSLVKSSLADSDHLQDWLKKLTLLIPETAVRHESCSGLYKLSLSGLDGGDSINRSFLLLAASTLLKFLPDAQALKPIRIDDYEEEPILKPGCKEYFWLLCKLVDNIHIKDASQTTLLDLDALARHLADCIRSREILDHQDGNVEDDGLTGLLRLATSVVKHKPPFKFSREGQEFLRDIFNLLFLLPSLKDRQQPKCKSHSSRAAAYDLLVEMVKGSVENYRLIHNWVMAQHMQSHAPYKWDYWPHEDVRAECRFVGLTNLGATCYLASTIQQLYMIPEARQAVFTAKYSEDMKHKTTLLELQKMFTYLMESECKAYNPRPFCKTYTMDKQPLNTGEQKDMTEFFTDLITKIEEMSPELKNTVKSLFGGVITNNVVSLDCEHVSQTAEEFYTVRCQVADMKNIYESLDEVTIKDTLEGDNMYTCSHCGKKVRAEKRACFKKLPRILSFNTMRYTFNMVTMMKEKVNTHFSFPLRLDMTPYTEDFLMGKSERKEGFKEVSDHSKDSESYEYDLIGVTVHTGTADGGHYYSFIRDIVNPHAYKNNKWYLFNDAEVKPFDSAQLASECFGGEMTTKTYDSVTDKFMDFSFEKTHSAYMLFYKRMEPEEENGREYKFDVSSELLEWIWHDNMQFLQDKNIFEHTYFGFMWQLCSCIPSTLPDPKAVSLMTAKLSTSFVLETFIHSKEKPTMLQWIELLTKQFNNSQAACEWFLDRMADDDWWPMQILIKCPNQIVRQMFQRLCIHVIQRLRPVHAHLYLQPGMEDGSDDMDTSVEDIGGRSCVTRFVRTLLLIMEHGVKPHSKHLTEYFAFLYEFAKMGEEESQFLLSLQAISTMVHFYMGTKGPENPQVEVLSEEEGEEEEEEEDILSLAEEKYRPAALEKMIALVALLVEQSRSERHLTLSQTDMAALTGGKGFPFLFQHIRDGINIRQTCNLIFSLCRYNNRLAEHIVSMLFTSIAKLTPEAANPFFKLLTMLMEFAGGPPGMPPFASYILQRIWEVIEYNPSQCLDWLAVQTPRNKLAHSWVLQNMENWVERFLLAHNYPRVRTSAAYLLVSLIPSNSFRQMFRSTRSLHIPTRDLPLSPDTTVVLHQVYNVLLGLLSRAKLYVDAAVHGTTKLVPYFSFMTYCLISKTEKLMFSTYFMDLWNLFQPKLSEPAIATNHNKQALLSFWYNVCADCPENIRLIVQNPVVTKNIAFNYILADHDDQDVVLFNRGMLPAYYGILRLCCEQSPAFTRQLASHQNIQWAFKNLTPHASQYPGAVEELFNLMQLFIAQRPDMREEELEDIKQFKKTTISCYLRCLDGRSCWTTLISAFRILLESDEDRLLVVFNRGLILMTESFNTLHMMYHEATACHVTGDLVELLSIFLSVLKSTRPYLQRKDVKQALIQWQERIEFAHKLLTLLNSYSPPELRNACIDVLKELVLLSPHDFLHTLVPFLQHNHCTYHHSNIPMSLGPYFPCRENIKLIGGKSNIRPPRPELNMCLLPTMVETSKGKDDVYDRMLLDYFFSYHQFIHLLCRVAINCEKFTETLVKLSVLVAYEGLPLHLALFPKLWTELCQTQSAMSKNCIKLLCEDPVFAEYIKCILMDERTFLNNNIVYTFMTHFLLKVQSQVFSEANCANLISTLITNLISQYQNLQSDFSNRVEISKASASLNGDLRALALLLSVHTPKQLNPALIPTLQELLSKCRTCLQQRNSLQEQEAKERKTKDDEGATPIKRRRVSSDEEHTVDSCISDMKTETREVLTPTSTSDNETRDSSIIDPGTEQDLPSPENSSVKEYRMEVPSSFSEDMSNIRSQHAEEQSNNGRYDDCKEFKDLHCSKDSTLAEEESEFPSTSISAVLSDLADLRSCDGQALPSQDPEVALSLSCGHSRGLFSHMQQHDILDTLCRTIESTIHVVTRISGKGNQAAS

O=C(CCl)N1CCC(C(=O)N2CCCC2)CC1
inactive: USP34 -0.0649 | USP36 -0.172 | USP38 -0.135 | USP39 -0.453 | USP4 -0.208
